Compound activity deposited in PubChem BioAssay by several laboratories.
HDAC3 inh: inhibitors of human histone deacetylase 3 | inhibition, % at 8.3 µM | recombinant HDAC3, fluorogenic peptide/trypsin coupled, fluorescence | AID 2718 | 320,000 compounds, 0.15% hits; in the data active means inhibition above about 26%, passing the limit was not always enough
Target sequence (O15379 whole entry, looked up): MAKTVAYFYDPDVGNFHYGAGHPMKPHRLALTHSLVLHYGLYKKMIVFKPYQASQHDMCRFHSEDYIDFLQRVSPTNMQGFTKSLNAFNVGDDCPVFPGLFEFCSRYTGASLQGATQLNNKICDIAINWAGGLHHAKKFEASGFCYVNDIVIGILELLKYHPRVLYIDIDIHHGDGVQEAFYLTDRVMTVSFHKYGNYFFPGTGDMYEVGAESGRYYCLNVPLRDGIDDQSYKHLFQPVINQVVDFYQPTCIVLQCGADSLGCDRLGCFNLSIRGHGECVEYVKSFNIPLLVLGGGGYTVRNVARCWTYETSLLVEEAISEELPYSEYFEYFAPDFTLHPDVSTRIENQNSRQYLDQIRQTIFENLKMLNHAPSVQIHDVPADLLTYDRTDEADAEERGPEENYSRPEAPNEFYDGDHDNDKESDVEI
GRK2 inh: blocks RNA aptamer binding to human GRK2; P25098; bead flow cytometry, FAM-aptamer displacement from GRK2; inhibition of aptamer binding, % at 10 µM; 330,000 compounds, 0.59% hits; AID 488847;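 active means inhibition of aptamer binding above 40%, roughly 3 SD of noise, on plates passing a quality check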;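 further: median bead fluorescence of bound FAM aptamer so fluorescent compounds give negative values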
Cardio protect: protects H9c2 cardiomyocytes from peroxide injury; H2O2 injury protection, ATPLite, 2 h; protection from H2O2 cell death, % at 20 µM; 360,000 compounds, 0.63% hits; AID 588492;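 active means compounds giving at least 50% protection of heart cells from peroxide-induced death in the single-dose screen, raw or plate-pattern-corrected value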;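 further: 0% = DMSO wells with peroxide and 100% = DMSO wells without peroxide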
Neddylation inh: cullin neddylation inhibition | inhibition, % at 25 µM | TR-FRET cullin neddylation, biochemical | P61081+Q13564 | 360,000 compounds, 0.58% hits | AID 651699; in the data active means inhibition above about 36%
GRK2 CP1: confirmation of human GRK2 inhibitors displacing RNA aptamer. shares compounds with GRK2 inh. bead-bound GRK2, FAM-aptamer displacement, flow cytometry. aptamer displacement, % at 10 µM. 2,000 compounds, 4% hits. AID 504451;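 active means aptamer displacement above 40%, near three times the noise of non-fluorescent compounds, on plates passing quality checks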;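 further: negative values mostly reflect intrinsic compound fluorescence rather than true enhancement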
Aptamer quench SP: aptamer fluorescence quenching in GRK2 counter-screen; 2,000 tested, under 10 active; shares compounds with GRK2 inh; AID 504580; fluorescence response (% of DMSO), % at 10 µM; Carboxyfluorescein RNA aptamer on beads, flow cytometry quenching; stronger effect = lower value;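 active means compounds that quench the bead-bound fluorescent RNA probe, cutting fluorescence to under half of the solvent control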;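 further: counterscreen run without GRK2 so only probe quenching by compound is measured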
* marks the source's active call; other numbers are inactive results. In the library only some 1.8% were active in any assay of this set; here they are far more common.

What do the screens show for `NC(=O)c1cc2ccccc2o/c1=N\NC(=O)c1ccccc1O`?
HDAC3 inh: 5; GRK2 inh: 0; Cardio protect: 15; Neddylation inh: -27

What do the screens show for `COC(=O)c1ccc(S(=O)(=O)NCc2ccco2)o1`?
HDAC3 inh: 3; GRK2 inh: 47*; Cardio protect: 3; Neddylation inh: -3; GRK2 CP1: 0; Aptamer quench SP: 102

What do the screens show for `Cn1c2ccccc2c2cc(C(=O)OCC(=O)N3CC(=O)Nc4ccccc43)sc21`?
HDAC3 inh: -5; GRK2 inh: 40; Cardio protect: 0; Neddylation inh: -132; GRK2 CP1: 4; Aptamer quench SP: 105

Results for CCOc1ccc(N(CC(=O)NCc2ccccc2OC)S(C)(=O)=O)cc1 ?
HDAC3 inh: 1; GRK2 inh: 53*; Cardio protect: -1; Neddylation inh: 4; GRK2 CP1: 0; Aptamer quench SP: 98

Results for O=S(=O)(NC1=NCCCCC1)c1ccc(Cl)cc1Cl ?
HDAC3 inh: -3; GRK2 inh: 0; Cardio protect: -3; Neddylation inh: 10

What do the screens show for `Cc1ccc(-n2nc(C)c(C(=O)Nc3cccc(C(=O)NC4CC4)c3)n2)c(C)c1`?
HDAC3 inh: 11; GRK2 inh: 0; Cardio protect: -1; Neddylation inh: -3; GRK2 CP1: -1; Aptamer quench SP: 103

Results for CCC(C)NC(=O)CNC(=O)c1nn(-c2ccc(OC)c(Cl)c2)c(=O)c2ccccc12 (stereo unspecified) ?
HDAC3 inh: -1; GRK2 inh: 0; Cardio protect: 12; Neddylation inh: 11; GRK2 CP1: -3; Aptamer quench SP: 101

Results for CCOCCn1c(CN2CCCCC2C)nc2c1c(=O)n(C)c(=O)n2C (stereo unspecified) ?
HDAC3 inh: 1; GRK2 inh: 1; Cardio protect: -7; Neddylation inh: 6

What do the screens show for `O=C(C[n+]1cnn(CC(=O)c2ccc(Cl)cc2Cl)c1)c1ccc([N+](=O)[O-])cc1`?
HDAC3 inh: -3; GRK2 inh: 59*; Cardio protect: -2; Neddylation inh: -41; GRK2 CP1: -23; Aptamer quench SP: 97

What do the screens show for `CC1(C)Cc2c(sc(NC(=O)COc3cccc4ccccc34)c2C#N)C(C)(C)N1`?
HDAC3 inh: -3; GRK2 inh: 63*; Cardio protect: -21; Neddylation inh: 18; GRK2 CP1: -35; Aptamer quench SP: 131

What do the screens show for `Cc1ccc(NC(=O)c2ccc3ncsc3c2)cc1S(=O)(=O)N(C)C`?
HDAC3 inh: 2; GRK2 inh: 31

Results for CCC1CCCCN1Cc1nc2c(c(=O)n(C)c(=O)n2C)n1CCC(C)C (stereo unspecified) ?
HDAC3 inh: -2; GRK2 inh: 4; Cardio protect: 3; Neddylation inh: 5; GRK2 CP1: 0; Aptamer quench SP: 102

Results for Cc1ccc(S(=O)(=O)NCc2ccccc2)cc1 ?
HDAC3 inh: -8; Cardio protect: -2; Neddylation inh: 7

How did COc1ccc(-c2nn(-c3ccccc3)cc2CNCc2cccnc2)c(F)c1 do in these assays?
HDAC3 inh: inconclusive; GRK2 inh: 47*; Cardio protect: -7; Neddylation inh: 6; GRK2 CP1: -4; Aptamer quench SP: 101

Results for S=C(NCC1CCCO1)NC1CC1 (stereo unspecified) ?
HDAC3 inh: -1; GRK2 inh: 87*; Cardio protect: 10; Neddylation inh: 0; GRK2 CP1: 3; Aptamer quench SP: 101

How did O=c1[nH]c(Cc2cccc(C(F)(F)F)c2)nc2ccccc12 do in these assays?
HDAC3 inh: 5; GRK2 inh: 0; Cardio protect: -2; Neddylation inh: 1; GRK2 CP1: 0; Aptamer quench SP: 100

What do the screens show for `Cc1ccc(NC(=O)C(c2ccccc2)N2CCN(CC(=O)NC3CC3)CC2)cc1` (stereo unspecified)?
HDAC3 inh: -1; GRK2 inh: 0; Cardio protect: 3; Neddylation inh: -21

What do the screens show for `O=C(N/N=C/c1c(O)ccc2ccccc12)Nc1ccccc1`?
HDAC3 inh: 6; GRK2 inh: 43*; GRK2 CP1: -2; Aptamer quench SP: 99

Results for CC1CCC(NC(=O)N(CCCl)N=O)CC1 (stereo unspecified) ?
HDAC3 inh: -1; GRK2 inh: 26; Cardio protect: 8; Neddylation inh: 3; GRK2 CP1: -6; Aptamer quench SP: 103

Results for CCOc1ccc(NC(=O)C2CC(=O)OC2c2ccccc2)cc1 (stereo unspecified) ?
HDAC3 inh: inconclusive; GRK2 inh: 82*; Cardio protect: 0; Neddylation inh: -3; GRK2 CP1: -4; Aptamer quench SP: 86

Results for O=C(CCc1n[nH]c(=O)[nH]c1=O)N1CCCCC1 ?
HDAC3 inh: 1; GRK2 inh: 30; Cardio protect: 1; Neddylation inh: 6; GRK2 CP1: 1; Aptamer quench SP: 100

Results for COc1ccc(C(=S)Nc2ccc(C)cc2)cc1 ?
HDAC3 inh: -5; GRK2 inh: 100*; Cardio protect: -10; Neddylation inh: 5; GRK2 CP1: -2; Aptamer quench SP: 98

How did O=C(N1CCOCC1)N1CCN(S(=O)(=O)c2ccc(Cl)cc2)CC1 do in these assays?
HDAC3 inh: 3; GRK2 inh: 1; Cardio protect: -4; Neddylation inh: 10

How did CC1(C)C2CC=C(/C=N/NC(=O)c3ccc(O)cc3)C1C2 (stereo unspecified) do in these assays?
HDAC3 inh: 1; GRK2 inh: 74*; Cardio protect: -1; Neddylation inh: 8; GRK2 CP1: -1; Aptamer quench SP: 97

Results for O=C1CC(c2ccc3c(c2)OCCO3)Oc2ccc([N+](=O)[O-])cc21 (stereo unspecified) ?
HDAC3 inh: 4; GRK2 inh: 42*; Cardio protect: -19; Neddylation inh: -23; GRK2 CP1: -2; Aptamer quench SP: 102

Results for CC12CCC(C(=O)n3c1nc1ccccc13)C2(C)C (stereo unspecified) ?
HDAC3 inh: -2; GRK2 inh: 36; Cardio protect: 8; Neddylation inh: 2; GRK2 CP1: 0; Aptamer quench SP: 91

What do the screens show for `Cc1oc(-c2ccc(Cl)cc2)nc1CN1CCCC(C(=O)NCc2ccccn2)C1` (stereo unspecified)?
HDAC3 inh: -5; GRK2 inh: 0; Cardio protect: -3; Neddylation inh: -4; GRK2 CP1: 1; Aptamer quench SP: 93

Results for CCN(CCCNC(=O)Cn1ncc2c([nH]c3ccc(C)cc32)c1=O)c1cccc(C)c1 ?
HDAC3 inh: 4; GRK2 inh: 0; Cardio protect: 2; Neddylation inh: -4; GRK2 CP1: -6; Aptamer quench SP: 99

How did CC(C)NC(=O)NC(=O)COC(=O)/C=C/c1ccccc1[N+](=O)[O-] do in these assays?
HDAC3 inh: 2; GRK2 inh: 100*; Cardio protect: 18; Neddylation inh: -25; GRK2 CP1: 1; Aptamer quench SP: 102

What do the screens show for `CCCn1c(SCC(=O)Nc2cc(S(=O)(=O)N3CCOCC3)ccc2OC)n[nH]c1=O`?
HDAC3 inh: 5; GRK2 inh: 1; Cardio protect: 1; Neddylation inh: -3

How did COc1cc(/C=N/Nc2nc(Nc3ccccc3)nc(-n3nc(C)cc3C)n2)cc(OC)c1OC do in these assays?
HDAC3 inh: inconclusive; GRK2 inh: 2; Cardio protect: 28; Neddylation inh: 37
